# Experimental data published in PubChem BioAssay AID430 (Sanford-Burnham Center for Chemical Genomics, 2006).
# Screen size: about 63,000 compounds; about 1,100 (1.7%) were called active. Shown is part of a subset that was picked to be rich in actives. Measured potencies and affinities stand elsewhere. A number with no mark means an inactive call. Rule as the data show it: active = cytotoxicity above about 50%; inactive = the rest.
# Assay: HPDE-C7 pancreatic duct cell viability loss – fluorescence, HTS (AID 430);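 also: cells exposed to compound for 48 hours before viability readout; 0% = vehicle and 100% = reference cytotoxic drug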
# Conditions: HPDE-C7 pancreatic duct cells viability, at 10 µM, hits give high values
row,SMILES,cytotoxicity
1,COc1ccccc1-c1nc2n(n1)C(c1ccc(Cl)cc1)C(C(N)=O)=C(C)N2 (stereo not drawn),5.8%
2,O=C(CCCSc1nc2ccccc2s1)NCc1ccco1,-2.9%
3,COc1ccc(C(=O)Oc2ccc(C(C)=O)cc2)c(OC)c1,13.4%
4,CC1(C)COCN1S(=O)(=O)c1ccc(C(=O)Nc2nnc(-c3ccc(Cl)s3)o2)cc1,95.1% (active)
5,C=CCOC(=O)C1=C(C)NC(SCC(=O)N(CC)CC)=C(C#N)C1c1ccco1 (stereo not drawn),12.7%
6,CC1CCCCN1C(=O)CSc1nc2cc3c(cc2c(=O)n1Cc1ccc2c(c1)OCO2)OCO3 (stereo not drawn),0.1%
7,COc1cc(C2C(C#N)=C(C)NC3=C2C(=O)CC(C)(C)C3)cc(OC)c1O (stereo not drawn),3.7%
8,O=C(O)c1oc2ccccc2c1-n1cccc1,9.5%
9,O=C(Nc1ccc(Oc2ccc(NC(=O)c3ccco3)c(NC(=O)c3ccco3)c2)cc1)c1ccco1,25%
10,CCOC(=O)c1nc2ccccc2s1,-0.3%
11,CCCCOc1ccc(C(=O)OC2CC(C)N(C)CC2C)cc1 (stereo not drawn),61.9% (active)
12,CN(Cc1ccccc1)S(=O)(=O)c1ccc(C(=O)Nc2nnc(C3CC3)o2)cc1,28.3%
13,CCNc1c2c3c(cccc3n(C)c1=O)C(=O)c1ccccc1-2,53.8% (active)
14,Cn1c(=O)n(C)c2cc(NS(C)(=O)=O)ccc21,-29.4%
15,Cc1cc(NC(=O)Cn2cc(C(F)(F)F)cc(Cl)c2=O)no1,4.3%
16,CCOC(=O)CSC1=C(C#N)C(c2ccc(F)cc2)C(C(C)=O)=C(C)N1 (stereo not drawn),0.3%
17,O=C(Cc1ccccc1)N1CCCC1c1ccccc1 (stereo not drawn),-22.3%
18,COc1ccc(S(=O)(=O)Cc2ccc(C(=O)N3CCN(c4ccccc4F)CC3)o2)cc1,-21.7%
19,Fc1ccccc1CSc1ncnc2c1oc1ccccc12,5.1%
20,COc1ccc(-c2oc3ncnc(NCCN4CCOCC4)c3c2-c2ccc(OC)cc2)cc1,3.3%

row,SMILES,cytotoxicity
1,Cc1ccc(-c2cc(-c3ccccc3Cl)c(C#N)c(N)n2)o1,11.3%
2,Cc1cccc(Nc2nc(-c3ccccn3)cs2)n1,0.3%
3,COc1ccc(-c2cn3cccnc3n2)cc1NC(=O)C1CCCC1,-13.7%
4,CCN(CC)C(=O)CSc1nnc(-c2cnccn2)n1-c1ccccc1,-10.7%
5,CC1=C(C(=O)Nc2ccccc2)C(c2ccco2)C(C#N)=C(SCC(=O)Nc2cccc(C)c2C)N1 (stereo not drawn),67% (active)
6,CCOc1ccccc1C1CC(=O)Nc2cc(OC)c(OC)c(OC)c21 (stereo not drawn),-16.2%
7,CC1=C(C#N)C(c2cn(-c3ccccc3)nc2-c2cccs2)C(C#N)=C(C)N1,41.2%
8,COc1ccc(NC2=CC(=O)CC(C)(C)C2)cc1OC,-19.2%
9,COc1ccc(C(=O)CSc2nnc(-c3ccc(C)cc3)o2)cc1,-8.2%
10,CC(=O)N1CCN(S(=O)(=O)c2ccc(C)cc2)C1C(C)C (stereo not drawn),11%
11,COc1ccc(OCC(=O)N(C)Cc2ccccc2)cc1,-16.7%
12,CCC(=O)Nc1c(C#N)c2nc3ccccc3nc2n1-c1ccccc1C,2.9%
13,C=CCn1c(O)c(C2=c3ccccc3=NC2=O)sc1=Nc1ccc(O)cc1,111% (active)
14,O=C(CN(Cc1ccco1)C(=O)CNS(=O)(=O)c1ccccc1)NCc1ccc(F)cc1,-1.3%
15,O=C(c1cc2ccccc2cc1OCC(O)CN1CCCCC1)N1CCCCC1 (stereo not drawn),-0.7%
16,C=CCn1c(N)c(C(=O)NCc2ccco2)sc1=S,2.4%
17,OC(COc1ccccc1)CN1C2=NCCCN2c2ccccc21 (stereo not drawn),4.3%
18,CSc1nc(-c2ccco2)cc(-c2ccccc2)c1C#N,-2.3%
19,COc1cc(C2C3=C(CC(c4ccco4)CC3=O)Nc3ccccc3N2C(C)=O)cc(OC)c1OC (stereo not drawn),-7.9%
20,CCCn1c(CNc2ccccc2O)nc2ccccc21,14.5%

row,SMILES,cytotoxicity
1,COc1ccc(CCNc2c(C)c(C)nc3ncnn23)cc1,10%
2,CS(=O)(=O)c1ncc(Cl)c(C(=O)Nc2ccc(N3CCOCC3)cc2)n1,72.4% (active)
3,Cn1c(C(=O)N2CCN(c3ccccc3F)CC2)cc2c(=O)n(C)c3ccccc3c21,5.3%
4,Nc1c(C(=O)NCc2ccco2)sc2nc3c(cc12)C(=O)CCC3,56.5% (active)
5,Cc1cc2c(c(=O)n1CCN(C)C)C(c1ccc(Br)cc1)C(C#N)=C(N)O2 (stereo not drawn),73.4% (active)
6,CCOC(=O)c1[nH]nc(C(=O)c2ccc(Br)cc2)c1O,-10.7%
7,O=c1oc2cc(O)ccc2c2c1CCCC2,30.9%
8,Cc1ccc2[nH]c3c(N4CCN(Cc5ccc6c(c5)OCO6)CC4)ncnc3c2c1,30.3%
9,COc1cccc(C(=O)Nc2nnc(-c3ccc(Cl)cc3)o2)c1,85.7% (active)
10,O=C(CCN1CCN(CCC(=O)c2ccccc2)CC1)c1ccccc1,-22.9%
11,Clc1ccccc1CSc1ncccn1,-5.2%
12,N#Cc1cn(CC(=O)O)c2ccccc12,-15.5%
13,CCCN1CC23C=CC(O2)C(C(=O)O)C3C1=O (stereo not drawn),-2.8%
14,CCCCn1nc(NC(=O)c2cccs2)c2cc3cc(OC)ccc3nc21,28.9%
15,COc1ccc(-c2noc(CSc3nc4ccccc4c(=O)n3-c3ccccc3)n2)cc1OC,-10.3%
16,COc1cc(-c2nc3cnccn3c2Nc2ccccc2)ccc1O,22.1%
17,COc1cc2c3c(c1)C1(C(=O)N3C(C)(C)C=C2C)C(C#N)=C(N)Oc2cc(O)ccc21 (stereo not drawn),-9.2%
18,CCOC(=O)c1c(NC(C)=O)sc2c(O)cccc12,21.8%
